From the antibiotic and cytotoxicity screens of Wong et al. (2023) come the findings set out here.

Each structure is given as a SMILES string. The campaign covered roughly 39,000 compounds. About 500 (1.3%) were called active. What follows is part of a selection rich in actives, with near analogues and random picks from the rest.

The test relates to S. aureus RN4220. As to the kind of experiment: growth inhibition call (relative growth <= 0.2). The settings on record: 50 µM.
In the case of `C[C@@H]1CCCCO[C@H](CN(C)C(=O)CCC(F)(F)F)[C@H](C)CN([C@H](C)CO)C(=O)c2cc(NS(=O)(=O)c3cccs3)ccc2O1`, the growth inhibition call is “inactive”. As for `COc1ccc(NC(=O)N(C)C[C@H]2Oc3c(NC(=O)CCCCCC(=O)Nc4ccccc4N)cccc3C(=O)N([C@H](C)CO)C[C@@H]2C)cc1`, the growth inhibition call was “inactive”. The value for `COc1ccc2c(c1)n(CCN)c(=O)n2C(=O)[C@@H]1C[C@H](C)CC[C@H]1C(C)C` was “active”.

Turning to `NC(=O)N1C(=O)[C@H]2[C@H](C1=O)[C@H]1C=C(CCCO)[C@@H]2[C@H](c2ccc(CN3CCCC3)cc2)N1Cc1sc2ccccc2c1Cl`, the growth inhibition call was “inactive”. The value for `CCC(=O)NC[C@H](Cc1ccc(OCCc2nc(-c3ccccc3)oc2C)cc1)N/C(C)=C\C(=O)c1ccc(C(F)(F)F)cc1` was “inactive”; that for `COc1ccc([C@@H](NC(=O)C2CCN(CCOc3ccc(Cl)cc3Cl)CC2)c2ccco2)cc1` was “inactive”; that for `O=C([O-])c1ccccc1-c1c2cc(I)c(=O)c(I)c-2oc2c(I)c([O-])c(I)cc12.[Na+].[Na+]` was “active”. The same measure for `CCOC(=O)Nc1ccc(C)s1`: “inactive”; for `COCC#Cc1ccc([C@H]2[C@@H](CO)N3C(=O)CN(C(=O)c4ccncc4)C[C@H]23)cc1`: “inactive”; for `c1ccc2c(c1)ccc1cc3c(ccc4ccccc43)cc12`: “inactive”. The same measure for `C[C@H]1CN([C@@H](C)CO)C(=O)c2cccc(NC(=O)Nc3ccc(C(F)(F)F)cc3)c2O[C@H]1CN(C)C(=O)Nc1ccccc1`: “active”; for `CO[C@H]1O[C@H](COC(=O)NCCCCCC(=O)NO)[C@@H](OC(=O)Nc2ccccc2)[C@@H]2OC(=O)[C@H](Cc3cccc(Br)c3)C/C=C/C[C@@H](Cc3cccc(Br)c3)C(=O)O[C@@H]12`: “inactive”. As to `O=C(C[C@@H]1CC[C@@H]2[C@H](COC[C@@H](O)CN2C(=O)Nc2cccc(Cl)c2)O1)NCc1ccccc1F`, the growth inhibition call was “active”. The same measure for `COc1ccc2c3c([nH]c2c1)[C@H](CO)N(C[C@]13CCN(CC1)Cc1ccc(cc1)F)C(=O)Nc1ccc(cc1)F`: “inactive”; for `C[C@@H]1CN([C@H](C)CO)S(=O)(=O)c2ccc(C#CC3CCCCC3)cc2O[C@@H]1CN(C)C(=O)Cc1ccncc1`: “inactive”. Regarding `Cc1noc(C)c1NC(=O)N(C)C[C@H]1OCCCC[C@@H](C)Oc2ccc(NS(=O)(=O)c3ccc(Cl)cc3)cc2C(=O)N([C@@H](C)CO)C[C@@H]1C`, the growth inhibition call is “inactive”. As for `C[C@@H]1CN([C@H](C)CO)C(=O)c2cc(NC(=O)NC3CCCCC3)ccc2O[C@@H](C)CCCCO[C@@H]1CN(C)S(=O)(=O)c1cccs1`, the growth inhibition call is “inactive”. The value for `C=C1c2cccc(O)c2C(=O)[C@@H]2C(=O)[C@]3(O)C(=O)[C@@H](C(N)=O)C(=O)[C@@H](N(C)C)[C@@H]3[C@@H](O)[C@H]12` was “inactive”; that for `C[C@H]1CN([C@@H](C)CO)C(=O)c2cc(NC(=O)Nc3ccc(C(F)(F)F)cc3)ccc2O[C@@H]1CN(C)Cc1ccccc1` was “inactive”; that for `Cc1noc(C)c1NC(=O)N[C@@H]1CC[C@H](CC(=O)N2CCN(C)CC2)O[C@H]1CO` was “inactive”. For the molecule `COc1cc(C(C)=O)ccc1O`, the growth inhibition call was “inactive”.

Consider `C[C@@H]1CN([C@H](C)CO)C(=O)c2cccc(NC(=O)Nc3ccc(C(F)(F)F)cc3)c2O[C@@H]1CN(C)Cc1ccc(Oc2ccccc2)cc1`, for which the growth inhibition call was “inactive”.

For `CCN(CC)S(=O)(=O)c1ccc(C(=O)O)cc1`, the growth inhibition call is “inactive”. The same measure for `C[C@H](CO)N1C[C@H](C)[C@H](CN(C)C(=O)Nc2ccc(F)cc2)OCc2ccccc2-c2ccccc2C1=O`: “inactive”; for `Cc1noc(C)c1S(=O)(=O)Nc1cccc2c1O[C@@H](CN(C)Cc1ccc(C(=O)O)cc1)[C@@H](C)CN([C@H](C)CO)C2=O`: “inactive”.

For `CCc1ccc(OC[C@@H](O)CN)cc1`, the growth inhibition call is “inactive”. The same measure for `C[C@H](CO)N1C[C@H](C)[C@@H](CN(C)Cc2ccc(C(=O)O)cc2)Oc2ccc(NC(=O)Cn3cnnn3)cc2C1=O`: “inactive”; for `COc1cccc(S(=O)(=O)N(C)C[C@@H]2Oc3ncc(C#CC(C)C)cc3C(=O)N([C@@H](C)CO)C[C@H]2C)c1`: “inactive”; for `C[C@@H]1CN([C@@H](C)CO)C(=O)CCCn2cc(nn2)CO[C@H]1CN(C)C(=O)C1CC1`: “inactive”. The value for `C[C@H](CO)N1C[C@H](C)[C@H](CN(C)C(=O)Nc2ccccc2)OCCCC[C@H](C)Oc2ccc(NS(=O)(=O)c3ccc(F)cc3)cc2C1=O` was “inactive”. The value for `CN(C)[C@@H]1C(=O)[C@@H](C(N)=O)C(=O)[C@@]2(O)C(=O)[C@@H]3C(=O)c4c(O)c(NC(=O)CN5CCCC5)cc(F)c4C[C@H]3C[C@@H]12` was “active”; that for `CCCCCCCc1c(C)c(O)cc2c1[nH]c1ccccc12` was “inactive”. As for `O=C(O)CC[C@H]1CCCCN1`, the growth inhibition call is “inactive”. The same measure for `C=CCNC(=O)[C@H]1[C@@H]2C(=O)O[C@@H](c3ccccc3)[C@@H](c3ccccc3)N2[C@@H](c2ccc(O)cc2)[C@]12C(=O)Nc1ccc(C#CC3=CCCCC3)cc12`: “inactive”; for `Cc1ccc(OC(=O)N(C)C[C@H]2OCc3ccccc3-c3ccccc3C(=O)N([C@@H](C)CO)C[C@@H]2C)cc1`: “inactive”; for `O=c1oc2ccccc2c(O)c1Cc1c(O)c2ccccc2oc1=O`: “active”. For `COc1ccc(NC(=O)N(C)C[C@@H]2Oc3c(NC(=O)Nc4ccc(C(F)(F)F)cc4)cccc3C(=O)N([C@@H](C)CO)C[C@@H]2C)cc1`, the growth inhibition call is “active”. The value for `C[C@H]1CN([C@@H](C)CO)C(=O)c2c(c3ccccc3n2C)-c2ccccc2CO[C@@H]1CN(C)Cc1ccc(C(=O)O)cc1` was “inactive”; that for `Cc1ccc(S(=O)(=O)Nc2cccc3c2O[C@@H](CN(C)CC2CC2)[C@@H](C)CN([C@H](C)CO)C3=O)cc1` was “inactive”; that for `C[C@H](CO)N1C[C@H](C)[C@H](CN(C)C(=O)CCCN(C)C)OCCCC[C@H](C)Oc2ccc(NS(C)(=O)=O)cc2C1=O` was “inactive”. In the case of `COc1ccc(CN(C)C[C@H]2OCCCC[C@H](C)Oc3ccc(NS(=O)(=O)c4c(C)noc4C)cc3C(=O)N([C@@H](C)CO)C[C@@H]2C)cc1`, the growth inhibition call is “inactive”. The value for `NNC(=O)c1nc(-c2ccccc2)no1` was “inactive”; that for `Cc1ccc(S(=O)(=O)N(C)C[C@@H]2Oc3c(NC(=O)c4cnccn4)cccc3C(=O)N([C@@H](C)CO)C[C@H]2C)cc1` was “inactive”; that for `Cc1noc(C)c1NC(=O)Nc1cccc2c1O[C@H](CN(C)S(=O)(=O)c1cn(C)cn1)[C@H](C)CN([C@@H](C)CO)C2=O` was “inactive”. The same measure for `CN(C)c1cc(CNCC(C)(C)C)c(O)c2c1C[C@H]1C[C@H]3[C@H](N(C)C)C(=O)[C@H](C(N)=O)C(=O)[C@@]3(O)C(=O)[C@@H]1C2=O`: “active”. As to `C[C@H](CO)N1C[C@H](C)[C@H](CN(C)C(=O)Nc2cccc(C(F)(F)F)c2)OCc2cnnn2CCCC1=O`, the growth inhibition call was “active”. The value for `CC1(C)SC2C(NC(=O)COc3ccccc3)C(=O)N2C1C(=O)[O-].[K+]` (configuration not stated) was “active”; that for `C[C@H](CO)N1C[C@H](C)[C@@H](CN(C)C(=O)Nc2ccccc2)Oc2c(NC(=O)C3CCOCC3)cccc2C1=O` was “inactive”; that for `CN(C)C(=O)CN1CCn2cc(Cn3cncn3)nc2C1` was “inactive”. The same measure for `C[C@H](CO)N1C[C@H](C)[C@@H](CN(C)C(=O)Nc2cccc(C(F)(F)F)c2)OCc2cnnn2CCCC1=O`: “inactive”; for `COc1ccc(NC(=O)Nc2ccc3c(c2)C(=O)N([C@@H](C)CO)C[C@@H](C)[C@@H](CN(C)C(=O)CCC(F)(F)F)OCCCC[C@@H](C)O3)cc1`: “inactive”. The value for `COCCOC(=O)N1C(=O)[C@@]2(c3cc(C#CC4=CCCCC4)ccc31)[C@H](C(=O)N1CCN(c3ncccn3)CC1)[C@H]1C(=O)O[C@H](c3ccccc3)[C@H](c3ccccc3)N1[C@@H]2c1ccc(OCCO)cc1` was “inactive”. Consider `CO[C@@H]1CN(C)C(=O)c2cc(NS(C)(=O)=O)ccc2OC[C@@H](C)N(C(=O)C2CCCCC2)C[C@@H]1C`, for which the growth inhibition call was “inactive”.

Consider `CO[C@@H]1CN(C)C(=O)c2cc(NC(=O)Nc3cccc(Cl)c3)ccc2OC[C@H](C)N(C(=O)Nc2c(C)noc2C)C[C@H]1C`, for which the growth inhibition call was “inactive”. Take `O=C(CCCN1CCC(O)(c2ccc(Cl)cc2)CC1)c1ccc(F)cc1`: the growth inhibition call was “inactive”.

For `CO[C@H](CN(C)C(=O)Nc1ccc(C(F)(F)F)cc1)[C@@H](C)CN(Cc1ccccc1Cl)[C@@H](C)CO`, the growth inhibition call is “inactive”. The same measure for `COc1ccc(C=CC(=O)c2ccc(O)cc2O)cc1`: “inactive”; for `C[C@H](CO)N1C[C@H](C)[C@H](CN(C)Cc2ccc(C(=O)Nc3ccccc3N)cc2)Oc2c(NC(=O)NC3CCCCC3)cccc2C1=O`: “inactive”. With `CO[C@@H]1CN(C)C(=O)c2ccc(NS(=O)(=O)c3ccccc3)cc2OC[C@@H](C)N(C(=O)NC(C)C)C[C@H]1C`, the growth inhibition call was “inactive”. The value for `C[C@H]1CN([C@@H](C)CO)S(=O)(=O)c2ccc(C#CCN(C)C)cc2O[C@@H]1CN(C)C(=O)c1ccccc1F` was “inactive”. With `COc1ccc2c3c([nH]c2c1)[C@H](CO)N(Cc1ccc(cc1)Cl)C[C@]13CCN(CCc2ccccc2)CC1`, the growth inhibition call was “inactive”. The same measure for `O=C(NCC(=O)N1CC[C@H](N[C@H]2CC[C@@](O)(c3ccc(-c4ncccn4)cn3)CC2)C1)c1cccc(C(F)(F)F)c1`: “inactive”; for `CCOC(=O)CSc1nnc2c3sc4nc(N5CCOCC5)c5c(c4c3ncn12)CC(C)(C)OC5`: “inactive”; for `CON=C(C(=O)N[C@@H]1C(=O)N2C(C(=O)O)=C(CSc3nc(=O)c(O)nn3C)CS[C@H]12)c1csc(N)n1`: “active”. The value for `C[C@@H]1CCCCO[C@@H](CN(C)C(=O)Nc2ccc(C(F)(F)F)cc2)[C@H](C)CN([C@@H](C)CO)C(=O)c2cc(NS(=O)(=O)c3cn(C)cn3)ccc2O1` was “active”; that for `Cn1cnc(CCNC(=O)C[C@H]2CC[C@@H]3[C@H](COC[C@H](O)CN3C(=O)Nc3ccc(C(F)(F)F)cc3)O2)c1` was “active”. The value for `O=C(C[C@@H]1CC[C@H]2[C@@H](COC[C@H](O)CN2C(=O)Nc2ccc(Cl)c(Cl)c2)O1)NCc1ccc(Cl)c(Cl)c1` was “active”.

Consider `C[C@@H]1CN([C@@H](C)CO)C(=O)c2cc(NC(=O)Nc3ccc(F)cc3)ccc2O[C@@H](C)CCCCO[C@@H]1CN(C)C(=O)Cc1ccccc1`, for which the growth inhibition call is “inactive”. The value for `COc1ccc(NC(=O)Nc2ccc3c(c2)C(=O)N([C@@H](C)CO)C[C@@H](C)[C@@H](CN(C)S(=O)(=O)c2cn(C)cn2)O3)cc1` was “inactive”; that for `Cc1ccc(S(=O)(=O)N(C)C[C@@H]2Oc3ccc(N(C)C)cc3CC(=O)N([C@@H](C)CO)C[C@@H]2C)cc1` was “inactive”. The value for `N[C@@]1(C(=O)O)CO[C@H]2[C@H](C(=O)O)[C@H]21` was “inactive”.

Regarding `COc1ccc(S(=O)(=O)N(C)C[C@@H]2Oc3c(NC(=O)C4CCOCC4)cccc3C(=O)N([C@H](C)CO)C[C@H]2C)cc1`, the growth inhibition call was “inactive”.
